# Columns and labels:
# Assay in all cases: DAPPL (digital affinity profiling via proximity ligation, sequencing); 10 mM Tris-HCl pH 7.5, 50 mM NaCl, 1 mM DTT, 4% glycerol, room temperature, 30 min; GST-TFs on glutathione beads, 16-mer random dsDNA library, 0.1% formaldehyde crosslink after washing; high values mean tight binding
# FLI1 = target: T1, FLI1 (Homo sapiens, UniProt Q01543 1-452); conditions: protein: recombinant; tags: N-terminal GST; dsDNA, one strand shown
# T1 sequence: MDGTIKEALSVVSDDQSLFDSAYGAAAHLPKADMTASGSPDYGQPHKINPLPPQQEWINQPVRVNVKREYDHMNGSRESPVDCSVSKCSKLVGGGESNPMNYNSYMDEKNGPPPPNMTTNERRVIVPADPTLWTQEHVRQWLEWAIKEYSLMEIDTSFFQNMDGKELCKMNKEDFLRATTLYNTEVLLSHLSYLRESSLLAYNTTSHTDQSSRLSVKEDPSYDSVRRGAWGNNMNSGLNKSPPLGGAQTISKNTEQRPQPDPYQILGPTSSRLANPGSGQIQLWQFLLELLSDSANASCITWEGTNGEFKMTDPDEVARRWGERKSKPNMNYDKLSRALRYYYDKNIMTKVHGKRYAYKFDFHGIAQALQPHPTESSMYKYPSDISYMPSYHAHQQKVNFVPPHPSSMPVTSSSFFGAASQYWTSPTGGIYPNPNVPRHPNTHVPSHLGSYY
# Procedure, shortened: (§1)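 A tag-only sample was pooled with DNA-barcoded human transcription factors that had been expressed in yeast as GST fusions and captured on glutathione beads. The pools were incubated for 30 min at room temperature with 200 nmole of a random double-stranded 16-mer DNA library in Tris/NaCl/DTT/glycerol buffer, then washed, crosslinked with 0.1% formaldehyde, proximity-ligated (BsaI/T4 ligase, 1 h, 37 °C), PCR-amplified and sequenced on an Illumina NextSeq500. Binding signal is each hexamer's read frequency for a factor divided by its frequency for the tag-only sample.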
# ELK1 = target: T2, ELK1 (Homo sapiens, UniProt P19419 1-428); conditions: protein: recombinant; tags: N-terminal GST; dsDNA, one strand shown
# T2 sequence: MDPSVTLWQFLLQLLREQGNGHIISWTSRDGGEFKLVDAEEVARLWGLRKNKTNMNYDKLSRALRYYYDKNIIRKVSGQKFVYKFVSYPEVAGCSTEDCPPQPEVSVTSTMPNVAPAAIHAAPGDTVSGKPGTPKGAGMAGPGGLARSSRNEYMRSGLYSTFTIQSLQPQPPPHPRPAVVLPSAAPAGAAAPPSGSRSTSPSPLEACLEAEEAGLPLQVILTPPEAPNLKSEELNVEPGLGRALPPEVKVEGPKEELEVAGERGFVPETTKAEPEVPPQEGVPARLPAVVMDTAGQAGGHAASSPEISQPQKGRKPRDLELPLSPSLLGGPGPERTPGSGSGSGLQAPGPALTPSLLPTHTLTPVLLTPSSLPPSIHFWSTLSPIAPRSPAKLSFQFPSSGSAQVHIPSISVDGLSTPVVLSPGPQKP
# Procedure, shortened: as §1
# GABPA = target: T3, GABPA (Homo sapiens, UniProt Q06546 1-454); conditions: protein: recombinant; tags: N-terminal GST; dsDNA, one strand shown
# T3 sequence: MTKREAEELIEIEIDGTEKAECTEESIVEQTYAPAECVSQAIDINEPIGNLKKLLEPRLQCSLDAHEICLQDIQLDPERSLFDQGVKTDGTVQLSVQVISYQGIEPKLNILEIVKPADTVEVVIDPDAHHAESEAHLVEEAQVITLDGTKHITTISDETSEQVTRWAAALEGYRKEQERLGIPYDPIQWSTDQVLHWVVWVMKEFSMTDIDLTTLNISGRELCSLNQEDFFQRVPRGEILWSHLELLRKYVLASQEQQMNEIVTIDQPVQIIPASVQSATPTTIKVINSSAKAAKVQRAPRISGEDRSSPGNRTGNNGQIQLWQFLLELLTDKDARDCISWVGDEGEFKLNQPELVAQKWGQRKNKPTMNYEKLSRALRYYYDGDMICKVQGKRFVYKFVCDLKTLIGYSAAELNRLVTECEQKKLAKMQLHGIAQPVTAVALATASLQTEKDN
# Procedure, shortened: as §1
# ERG = target: T4, ERG (Homo sapiens, UniProt P11308 1-479); conditions: protein: recombinant; tags: N-terminal GST; dsDNA, one strand shown
# T4 sequence: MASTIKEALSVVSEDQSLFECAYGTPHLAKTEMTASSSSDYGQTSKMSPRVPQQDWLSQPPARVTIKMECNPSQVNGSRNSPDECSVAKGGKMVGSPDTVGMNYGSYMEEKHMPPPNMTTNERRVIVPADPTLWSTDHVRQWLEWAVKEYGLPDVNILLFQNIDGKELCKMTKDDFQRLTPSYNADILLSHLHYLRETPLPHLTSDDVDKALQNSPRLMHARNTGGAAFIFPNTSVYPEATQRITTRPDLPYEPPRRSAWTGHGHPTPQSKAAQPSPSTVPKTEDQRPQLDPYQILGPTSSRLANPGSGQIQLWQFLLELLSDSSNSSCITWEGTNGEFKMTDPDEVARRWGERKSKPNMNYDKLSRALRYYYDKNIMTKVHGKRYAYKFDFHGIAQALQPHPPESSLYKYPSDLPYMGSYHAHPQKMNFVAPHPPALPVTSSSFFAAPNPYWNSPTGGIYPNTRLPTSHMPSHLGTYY
# Procedure, shortened: as §1
# ELF1 = ELF1 (Homo sapiens, UniProt P32519 1-619); conditions: protein: recombinant; tags: N-terminal GST; dsDNA, one strand shown
# Procedure, shortened: as §1
# EHF = target: T5, EHF (Homo sapiens, UniProt Q9NZC4 1-300); conditions: protein: recombinant; tags: N-terminal GST; dsDNA, one strand shown
# T5 sequence: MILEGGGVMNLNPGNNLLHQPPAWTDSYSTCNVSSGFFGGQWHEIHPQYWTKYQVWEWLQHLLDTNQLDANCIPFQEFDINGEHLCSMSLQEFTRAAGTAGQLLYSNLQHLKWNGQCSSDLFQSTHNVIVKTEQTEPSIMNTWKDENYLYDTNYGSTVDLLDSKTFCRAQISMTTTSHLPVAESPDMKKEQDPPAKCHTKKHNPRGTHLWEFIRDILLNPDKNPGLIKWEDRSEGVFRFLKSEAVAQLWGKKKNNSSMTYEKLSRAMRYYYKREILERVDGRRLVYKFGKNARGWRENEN
# Procedure, shortened: as §1
# SPI1 = SPI1 (Homo sapiens, UniProt P17947 1-270); conditions: protein: recombinant; tags: N-terminal GST; dsDNA, one strand shown
# Procedure, shortened: as §1
# SPIB = SPIB (Homo sapiens, UniProt Q01892 1-262); conditions: protein: recombinant; tags: N-terminal GST; dsDNA, one strand shown
# Procedure, shortened: as §1
# ELK3 = target: T6, ELK3 (Homo sapiens, UniProt P41970 1-407); conditions: protein: recombinant; tags: N-terminal GST; dsDNA, one strand shown
# T6 sequence: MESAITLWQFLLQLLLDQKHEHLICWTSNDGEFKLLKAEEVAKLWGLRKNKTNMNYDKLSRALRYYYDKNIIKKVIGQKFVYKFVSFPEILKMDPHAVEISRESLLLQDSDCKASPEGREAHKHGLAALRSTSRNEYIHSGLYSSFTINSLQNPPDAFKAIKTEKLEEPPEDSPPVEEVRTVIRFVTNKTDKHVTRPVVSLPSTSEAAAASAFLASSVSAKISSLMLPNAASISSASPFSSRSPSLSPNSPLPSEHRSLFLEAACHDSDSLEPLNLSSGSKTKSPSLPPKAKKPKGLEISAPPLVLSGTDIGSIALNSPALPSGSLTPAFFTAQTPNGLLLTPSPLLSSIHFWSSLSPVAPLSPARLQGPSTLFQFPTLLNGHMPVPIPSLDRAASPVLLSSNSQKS
# Procedure, shortened: as §1
# FEV = target: T7, FEV (Homo sapiens, UniProt Q99581 1-238); conditions: protein: recombinant; tags: N-terminal GST; dsDNA, one strand shown
# T7 sequence: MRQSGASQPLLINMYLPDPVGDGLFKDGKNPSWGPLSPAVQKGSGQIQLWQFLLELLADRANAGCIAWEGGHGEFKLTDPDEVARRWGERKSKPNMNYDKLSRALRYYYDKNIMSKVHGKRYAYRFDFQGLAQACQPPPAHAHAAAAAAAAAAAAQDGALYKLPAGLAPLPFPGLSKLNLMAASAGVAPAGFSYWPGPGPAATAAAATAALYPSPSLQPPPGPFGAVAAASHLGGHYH
# Procedure, shortened: as §1
# ETV5 = ETV5 (Homo sapiens, UniProt P41161 1-510); conditions: protein: recombinant; tags: N-terminal GST; dsDNA, one strand shown
# Procedure, shortened: as §1
# HSF1 = HSF1 (Homo sapiens, UniProt Q00613 1-529); conditions: protein: recombinant; tags: N-terminal GST; chain copies: 3; dsDNA, one strand shown
# Procedure, shortened: as §1
# SPIC = target: T8, SPIC (Homo sapiens, UniProt Q8N5J4 1-248); conditions: protein: recombinant; tags: N-terminal GST; dsDNA, one strand shown
# T8 sequence: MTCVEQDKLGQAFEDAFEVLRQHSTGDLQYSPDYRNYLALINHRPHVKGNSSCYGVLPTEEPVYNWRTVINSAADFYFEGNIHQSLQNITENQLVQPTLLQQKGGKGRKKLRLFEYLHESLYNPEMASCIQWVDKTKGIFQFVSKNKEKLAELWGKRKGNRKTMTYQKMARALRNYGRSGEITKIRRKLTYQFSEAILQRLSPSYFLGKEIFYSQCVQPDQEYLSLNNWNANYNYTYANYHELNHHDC
# Procedure, shortened: as §1
# ELF4 = ELF4 (Homo sapiens, UniProt Q99607 1-663); conditions: protein: recombinant; tags: N-terminal GST; dsDNA, one strand shown
# Procedure, shortened: as §1
# ELK4 = target: T9, ELK4 (Homo sapiens, UniProt P28324-2 1-405); conditions: protein: recombinant; tags: N-terminal GST; dsDNA, one strand shown
# T9 sequence: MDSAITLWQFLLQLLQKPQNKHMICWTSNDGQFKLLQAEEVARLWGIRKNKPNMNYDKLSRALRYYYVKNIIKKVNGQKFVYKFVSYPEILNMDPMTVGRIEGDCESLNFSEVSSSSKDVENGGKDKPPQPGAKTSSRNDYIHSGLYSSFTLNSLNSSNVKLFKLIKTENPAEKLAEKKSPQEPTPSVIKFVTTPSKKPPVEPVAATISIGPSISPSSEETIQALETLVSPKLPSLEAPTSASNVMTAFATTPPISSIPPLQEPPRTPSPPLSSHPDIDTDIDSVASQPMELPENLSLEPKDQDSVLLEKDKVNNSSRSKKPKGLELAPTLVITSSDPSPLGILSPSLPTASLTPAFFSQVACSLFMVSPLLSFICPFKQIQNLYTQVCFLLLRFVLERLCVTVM
# Procedure, shortened: as §1
# ETV2 = target: T10, ETV2 (Homo sapiens, UniProt O00321 1-342); conditions: protein: recombinant; tags: N-terminal GST; dsDNA, one strand shown
# T10 sequence: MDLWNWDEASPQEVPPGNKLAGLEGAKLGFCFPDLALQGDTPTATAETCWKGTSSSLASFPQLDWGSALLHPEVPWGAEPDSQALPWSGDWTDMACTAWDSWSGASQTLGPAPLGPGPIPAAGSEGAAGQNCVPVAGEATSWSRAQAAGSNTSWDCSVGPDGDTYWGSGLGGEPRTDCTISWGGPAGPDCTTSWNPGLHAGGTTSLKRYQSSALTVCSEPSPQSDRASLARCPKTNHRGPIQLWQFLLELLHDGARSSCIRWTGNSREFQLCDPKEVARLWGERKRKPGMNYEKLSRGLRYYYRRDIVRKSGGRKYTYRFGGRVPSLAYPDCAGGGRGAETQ
# Procedure, shortened: as §1
# ELF3 = target: T11, ELF3 (Homo sapiens, UniProt P78545 1-371); conditions: protein: recombinant; tags: N-terminal GST; dsDNA, one strand shown
# T11 sequence: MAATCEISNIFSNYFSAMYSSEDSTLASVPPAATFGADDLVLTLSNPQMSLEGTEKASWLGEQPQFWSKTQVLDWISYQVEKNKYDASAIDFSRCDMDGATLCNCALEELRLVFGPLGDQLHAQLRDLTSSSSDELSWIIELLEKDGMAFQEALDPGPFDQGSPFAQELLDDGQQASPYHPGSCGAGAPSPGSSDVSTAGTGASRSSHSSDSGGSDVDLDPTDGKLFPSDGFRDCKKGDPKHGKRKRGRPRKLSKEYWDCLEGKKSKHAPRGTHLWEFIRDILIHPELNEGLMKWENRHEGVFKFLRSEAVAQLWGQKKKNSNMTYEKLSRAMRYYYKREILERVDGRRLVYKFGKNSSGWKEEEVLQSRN
# Procedure, shortened: as §1
# CRX = CRX (Homo sapiens, UniProt O43186 1-299); conditions: protein: recombinant; tags: N-terminal GST; dsDNA, one strand shown
# Procedure, shortened: as §1
# ETV1 = ETV1 (Homo sapiens, UniProt P50549 1-477); conditions: protein: recombinant; tags: N-terminal GST; dsDNA, one strand shown
# Procedure, shortened: as §1
# Chain of CRX (O43186 whole entry): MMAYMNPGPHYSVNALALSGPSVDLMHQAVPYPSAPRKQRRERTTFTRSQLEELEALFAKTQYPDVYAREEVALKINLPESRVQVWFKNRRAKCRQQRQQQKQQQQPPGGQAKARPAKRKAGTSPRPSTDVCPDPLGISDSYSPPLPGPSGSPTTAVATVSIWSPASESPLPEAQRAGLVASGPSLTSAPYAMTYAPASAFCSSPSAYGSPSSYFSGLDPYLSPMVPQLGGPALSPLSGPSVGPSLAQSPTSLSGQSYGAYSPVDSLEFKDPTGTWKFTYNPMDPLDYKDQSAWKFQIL
# Chain of SPIB (Q01892 whole entry): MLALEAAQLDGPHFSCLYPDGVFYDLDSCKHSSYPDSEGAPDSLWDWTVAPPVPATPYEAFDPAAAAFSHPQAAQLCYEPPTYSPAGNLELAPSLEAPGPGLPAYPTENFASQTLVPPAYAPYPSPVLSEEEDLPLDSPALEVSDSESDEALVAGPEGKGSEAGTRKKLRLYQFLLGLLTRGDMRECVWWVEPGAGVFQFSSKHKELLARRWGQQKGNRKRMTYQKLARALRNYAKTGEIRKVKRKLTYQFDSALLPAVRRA
# Chain of ETV1 (P50549 whole entry): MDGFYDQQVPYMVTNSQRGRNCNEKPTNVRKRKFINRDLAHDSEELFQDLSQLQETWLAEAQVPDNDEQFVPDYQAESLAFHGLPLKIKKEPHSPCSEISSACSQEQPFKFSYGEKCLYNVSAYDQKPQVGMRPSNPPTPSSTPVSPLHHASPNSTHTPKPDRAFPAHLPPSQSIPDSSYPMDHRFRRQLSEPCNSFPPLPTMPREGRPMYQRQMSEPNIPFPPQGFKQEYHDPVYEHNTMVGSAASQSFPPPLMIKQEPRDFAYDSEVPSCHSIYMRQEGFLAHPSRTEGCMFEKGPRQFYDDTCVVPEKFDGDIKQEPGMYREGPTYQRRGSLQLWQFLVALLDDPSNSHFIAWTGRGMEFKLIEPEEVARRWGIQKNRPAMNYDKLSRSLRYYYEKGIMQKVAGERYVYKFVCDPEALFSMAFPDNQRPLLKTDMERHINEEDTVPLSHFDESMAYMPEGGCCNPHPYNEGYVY
# Chain of ELF1 (P32519 whole entry): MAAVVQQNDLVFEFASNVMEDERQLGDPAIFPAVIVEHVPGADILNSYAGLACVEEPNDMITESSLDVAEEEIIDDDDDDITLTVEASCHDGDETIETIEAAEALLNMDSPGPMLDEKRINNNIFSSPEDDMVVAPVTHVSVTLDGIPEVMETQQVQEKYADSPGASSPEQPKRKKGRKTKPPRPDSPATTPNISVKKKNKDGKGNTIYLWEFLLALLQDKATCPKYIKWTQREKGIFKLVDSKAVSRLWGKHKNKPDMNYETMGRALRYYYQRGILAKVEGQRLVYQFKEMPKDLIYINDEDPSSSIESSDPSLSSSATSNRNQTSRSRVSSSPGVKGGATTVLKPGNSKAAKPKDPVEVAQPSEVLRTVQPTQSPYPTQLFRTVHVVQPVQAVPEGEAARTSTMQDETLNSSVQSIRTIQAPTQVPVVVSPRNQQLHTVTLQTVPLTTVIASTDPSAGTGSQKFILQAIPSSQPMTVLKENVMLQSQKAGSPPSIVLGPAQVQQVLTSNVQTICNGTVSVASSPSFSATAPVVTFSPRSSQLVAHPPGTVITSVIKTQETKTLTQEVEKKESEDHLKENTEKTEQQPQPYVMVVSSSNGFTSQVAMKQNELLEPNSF
# Chain of ELF4 (Q99607 whole entry): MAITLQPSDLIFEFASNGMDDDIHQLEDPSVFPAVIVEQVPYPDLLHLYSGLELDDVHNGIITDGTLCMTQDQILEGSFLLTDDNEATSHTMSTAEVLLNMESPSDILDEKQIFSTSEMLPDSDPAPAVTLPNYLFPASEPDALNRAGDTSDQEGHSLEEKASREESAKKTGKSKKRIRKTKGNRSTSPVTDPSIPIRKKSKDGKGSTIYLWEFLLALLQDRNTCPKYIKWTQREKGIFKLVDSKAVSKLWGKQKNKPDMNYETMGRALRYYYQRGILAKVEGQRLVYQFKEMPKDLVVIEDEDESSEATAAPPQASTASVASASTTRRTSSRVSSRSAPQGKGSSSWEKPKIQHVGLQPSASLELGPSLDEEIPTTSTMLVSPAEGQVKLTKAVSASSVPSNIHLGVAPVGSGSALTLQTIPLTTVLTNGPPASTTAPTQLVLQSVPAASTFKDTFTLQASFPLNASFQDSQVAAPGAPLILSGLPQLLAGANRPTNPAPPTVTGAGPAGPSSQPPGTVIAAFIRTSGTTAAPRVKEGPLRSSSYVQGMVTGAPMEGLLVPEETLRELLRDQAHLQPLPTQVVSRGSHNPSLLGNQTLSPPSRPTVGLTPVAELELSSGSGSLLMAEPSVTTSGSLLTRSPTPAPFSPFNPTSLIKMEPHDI
# Chain of HSF1 (Q00613 whole entry): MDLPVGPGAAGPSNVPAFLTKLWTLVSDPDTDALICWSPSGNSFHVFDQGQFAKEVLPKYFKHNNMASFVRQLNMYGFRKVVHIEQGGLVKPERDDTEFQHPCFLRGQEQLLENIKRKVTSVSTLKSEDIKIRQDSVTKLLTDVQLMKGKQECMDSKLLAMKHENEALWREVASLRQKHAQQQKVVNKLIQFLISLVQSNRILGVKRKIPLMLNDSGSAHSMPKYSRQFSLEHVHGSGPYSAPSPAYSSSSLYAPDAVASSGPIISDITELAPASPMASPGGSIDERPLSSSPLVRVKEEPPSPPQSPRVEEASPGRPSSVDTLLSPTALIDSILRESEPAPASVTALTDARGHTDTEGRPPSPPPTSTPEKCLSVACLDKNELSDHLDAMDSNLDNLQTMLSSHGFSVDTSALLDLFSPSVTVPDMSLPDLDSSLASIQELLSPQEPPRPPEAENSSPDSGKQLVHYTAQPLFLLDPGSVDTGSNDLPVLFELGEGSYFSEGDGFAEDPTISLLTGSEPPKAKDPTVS
# Chain of ETV5 (P41161 whole entry): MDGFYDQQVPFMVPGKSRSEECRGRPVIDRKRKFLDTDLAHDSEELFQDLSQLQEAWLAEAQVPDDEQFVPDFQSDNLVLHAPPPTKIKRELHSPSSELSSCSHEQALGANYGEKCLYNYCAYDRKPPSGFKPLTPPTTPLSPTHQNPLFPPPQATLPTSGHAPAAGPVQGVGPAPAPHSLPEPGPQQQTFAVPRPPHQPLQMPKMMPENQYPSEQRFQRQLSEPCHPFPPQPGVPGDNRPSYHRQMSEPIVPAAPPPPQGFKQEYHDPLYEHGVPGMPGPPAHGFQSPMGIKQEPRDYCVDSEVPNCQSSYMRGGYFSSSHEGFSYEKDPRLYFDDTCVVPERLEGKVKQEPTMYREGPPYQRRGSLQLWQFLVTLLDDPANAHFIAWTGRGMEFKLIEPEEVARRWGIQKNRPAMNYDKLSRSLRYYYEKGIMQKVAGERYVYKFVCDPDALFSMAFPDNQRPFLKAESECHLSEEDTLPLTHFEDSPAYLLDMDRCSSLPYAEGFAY
sequence,measurement,setting,value
TGATCT,binding signal,FLI1,"1.21 fold enrichment (6-mer frequency, TF over GST control)"
same,binding signal,ELK1,"1.33 fold enrichment (6-mer frequency, TF over GST control)"
same,binding signal,GABPA,"1.18 fold enrichment (6-mer frequency, TF over GST control)"
same,binding signal,ERG,"1.22 fold enrichment (6-mer frequency, TF over GST control)"
same,binding signal,ELF1,"1.18 fold enrichment (6-mer frequency, TF over GST control)"
same,binding signal,EHF,"1.22 fold enrichment (6-mer frequency, TF over GST control)"
same,binding signal,SPI1,"1.15 fold enrichment (6-mer frequency, TF over GST control)"
same,binding signal,SPIB,"1.28 fold enrichment (6-mer frequency, TF over GST control)"
same,binding signal,ELK3,"1.23 fold enrichment (6-mer frequency, TF over GST control)"
same,binding signal,FEV,"1.12 fold enrichment (6-mer frequency, TF over GST control)"
same,binding signal,ETV5,"1.21 fold enrichment (6-mer frequency, TF over GST control)"
same,binding signal,HSF1,"1.66 fold enrichment (6-mer frequency, TF over GST control)"
same,binding signal,SPIC,"1.19 fold enrichment (6-mer frequency, TF over GST control)"
same,binding signal,ELF4,"1.16 fold enrichment (6-mer frequency, TF over GST control)"
same,binding signal,ELK4,"1.37 fold enrichment (6-mer frequency, TF over GST control)"
same,binding signal,ETV2,"1.21 fold enrichment (6-mer frequency, TF over GST control)"
same,binding signal,ELF3,"1.25 fold enrichment (6-mer frequency, TF over GST control)"
same,binding signal,CRX,"1.86 fold enrichment (6-mer frequency, TF over GST control)"
same,binding signal,ETV1,"1.2 fold enrichment (6-mer frequency, TF over GST control)"

# — PMC7862700, “An all-to-all approach to the identification of sequence-specific readers for epigenetic DNA modifications on cytosine”
